Laboratory results as given in ChEMBL document CHEMBL1201862, “PubChem BioAssay data set” (2004).
Screen size: about 400,000 compounds; about 2,100 (0.53%) were called active. Not shown: some 14% with an inconclusive outcome. The rule behind the calls is not given here. What follows is part of a selection rich in actives, with near analogues and random picks from the rest.

biological target: Ataxin-2 (Homo sapiens) (UniProt Q99700); test: qHTS for Inhibitors of ATXN expression.; type: functional
Sequence (Q99700 whole entry): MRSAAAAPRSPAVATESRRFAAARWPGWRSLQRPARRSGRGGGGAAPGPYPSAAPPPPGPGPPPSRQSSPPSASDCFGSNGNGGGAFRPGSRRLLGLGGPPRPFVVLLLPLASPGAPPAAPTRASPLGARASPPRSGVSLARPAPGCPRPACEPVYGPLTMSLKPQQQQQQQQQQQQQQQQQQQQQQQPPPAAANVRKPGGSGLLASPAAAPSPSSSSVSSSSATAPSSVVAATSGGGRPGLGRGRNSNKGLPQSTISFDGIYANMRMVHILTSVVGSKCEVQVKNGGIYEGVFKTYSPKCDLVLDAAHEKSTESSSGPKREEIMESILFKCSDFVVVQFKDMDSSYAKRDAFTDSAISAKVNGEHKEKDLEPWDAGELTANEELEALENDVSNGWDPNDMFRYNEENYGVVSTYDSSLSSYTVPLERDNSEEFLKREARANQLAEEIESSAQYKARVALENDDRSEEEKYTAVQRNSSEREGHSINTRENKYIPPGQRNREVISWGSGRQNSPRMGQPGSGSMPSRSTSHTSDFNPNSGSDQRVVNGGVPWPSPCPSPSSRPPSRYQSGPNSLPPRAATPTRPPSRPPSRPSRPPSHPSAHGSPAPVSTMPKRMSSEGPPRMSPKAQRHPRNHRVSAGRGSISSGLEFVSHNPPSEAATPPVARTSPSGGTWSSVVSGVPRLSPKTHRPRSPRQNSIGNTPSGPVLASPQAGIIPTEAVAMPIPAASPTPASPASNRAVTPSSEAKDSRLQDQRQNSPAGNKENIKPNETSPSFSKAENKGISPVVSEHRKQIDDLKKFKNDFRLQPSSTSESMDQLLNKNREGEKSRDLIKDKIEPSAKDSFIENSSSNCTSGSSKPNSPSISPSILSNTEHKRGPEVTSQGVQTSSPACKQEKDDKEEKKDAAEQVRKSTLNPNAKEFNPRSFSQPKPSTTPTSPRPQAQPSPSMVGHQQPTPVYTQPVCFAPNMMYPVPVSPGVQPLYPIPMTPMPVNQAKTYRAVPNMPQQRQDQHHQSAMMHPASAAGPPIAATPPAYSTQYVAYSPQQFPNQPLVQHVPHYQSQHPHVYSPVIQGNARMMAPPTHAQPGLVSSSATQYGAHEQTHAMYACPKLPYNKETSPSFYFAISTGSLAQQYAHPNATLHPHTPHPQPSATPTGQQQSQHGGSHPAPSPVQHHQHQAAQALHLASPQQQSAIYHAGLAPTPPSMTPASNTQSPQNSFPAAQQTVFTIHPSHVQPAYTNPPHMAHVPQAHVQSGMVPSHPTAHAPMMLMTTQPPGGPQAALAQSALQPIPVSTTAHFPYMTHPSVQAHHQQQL

| Compound | Potency |
| --- | --- |
| NC(c1ccccc1)c1csc(Nc2ccc(C(F)(F)F)cn2)n1 (configuration not stated) | 35.5 µM (active) |
| COCC(C)OC(=O)c1c(N)n(CC(C)C)c2nc3ccccc3nc12 (configuration not stated) | inactive |
| O=S(=O)(NNc1ncc(C(F)(F)F)cc1Cl)c1ccc(F)cc1F | inactive |
| O=C(CCc1ccccc1)NCC1(c2ccccc2)CCCC1 | inactive |
| O=C(N/N=C/c1sc(N2CCOCC2)nc1-c1ccccc1)c1cccc(S(=O)(=O)N2CCCC2)c1 | inactive |
| O=S(=O)(c1ccccc1)N1CCCN(S(=O)(=O)c2ccccc2)CC1 | inactive |
| COC(=O)c1ccc(NC(=O)c2cccc(C)c2)cc1 | inactive |
| O=[N+]([O-])c1ccc(-c2ccc(/C=N/Nc3nc(N4CCCCC4)nc(N4CCCCC4)n3)o2)cc1 | inactive |
| COc1ccccc1CNCC(O)Cn1c2ccccc2c2ccccc21 (configuration not stated) | 22.4 µM (active) |
| CNc1nc(NCC2CCCCC2)c2sccc2n1 | 12.6 µM (active) |
| CCCCN(C)C1=CC2=CC(=C(C#N)C#N)CCC2CC1 (configuration not stated) | inactive |
| COc1ccc2c(c1)CCC1=C2N=C(S)NC1c1ccc(N(C)C)cc1 (configuration not stated) | inactive |
| COc1ccc(CCNC2CCc3ccccc3C2)cc1 (configuration not stated) | inactive |
| CC(C)=CCC/C(C)=C/CNC(=O)CC1C[C@H](C(=O)N2CCOCC2)[C@@]2(C)c3[nH]c4ccccc4c3CCN2C1=O (some centres not stated) | 31.6 µM (active) |
| COc1ccc(NC(=O)c2ccc(NC(=O)CN3CCN(c4ccc(O)cc4)CC3)cc2)cc1 | 31.6 µM (active) |
| CN1C2=CC=CC=CC2=[N+](C)C12C=CC(=[N+]([O-])[O-])C=C2[N+](=O)[O-] (configuration not stated) | 20 µM (active) |
| N#CC(C#N)=C1C=C2C=C(N3CCOCC3)CCC2CC1 (configuration not stated) | inactive |
| CCN(CC)CCn1c(C)nc2c(sc3nc4c(cc32)COC(C)(C)C4)c1=O | inactive |
| [N-]=[N+]=CC(=O)CNC(=O)[C@@H](Cc1ccccc1)N1C(=O)c2ccccc2C1=O | 20 µM (active) |
| Cc1cc(/C=C2\Cc3ccccc3C2=O)c(C)n1-c1ccccc1 | inactive |
| CCCCn1nc(C(=O)Nc2cc(C(F)(F)F)ccc2N2CCOCC2)ccc1=O | 39.8 µM (active) |
| O=C(Oc1cccc2cccnc12)c1cccc(N2C(=O)C3C4CCC(C4)C3C2=O)c1 (configuration not stated) | inactive |
| CCn1nc(NC(=O)C(C)C)c2cc3cccc(C)c3nc21 | inactive |
| CC(=O)Nc1cccc(-c2csc(Nc3cc(C)ccn3)n2)c1 | 25.1 µM (active) |
| CCOc1cc(/C=N\NC(=O)Cc2ccccc2)ccc1OCC(=O)Nc1ccc(C)c(C)c1 | 31.6 µM (active) |

| Compound | Potency |
| --- | --- |
| CC(C)(C)CC(C)(C)NCC(O)COCCOc1ccc(Br)cc1 (configuration not stated) | 39.8 µM (active) |
| Cc1ccccc1C(=O)OC(C)CN1CCN(C)CC1 (configuration not stated) | inactive |
| O=C(/C=C/c1cc(Br)ccc1O)c1ccco1 | 39.8 µM (active) |
| COCCNc1nc(NCc2ccc(NC(C)=O)cc2)c2sc(-c3ccccc3)cc2n1 | 31.6 µM (active) |
| O=C(CSc1nnc(-c2ccccc2F)n1C1CC1)Nc1ccc2[nH]c(O)nc2c1 | inactive |
| CN(C)/C=N/c1nc2ccccc2nc1N1CCCC1 | inactive |
| COc1ccc(N2C(=O)CC(Sc3nnc(-c4ccccc4F)n3C)C2=O)cc1 (configuration not stated) | 39.8 µM (active) |
| O=C(COC(=O)Cc1ccsc1)NNC(=O)c1ccccc1 | inactive |
| C/C(=N\Nc1nc2ccccc2s1)c1ccc(Br)s1 | inactive |
| Fc1ccc(C2CC(c3cccs3)=NN2c2ccccc2)cc1 (configuration not stated) | inactive |
| C=CCOC(=O)C(=O)/C=C/c1coc2ccccc2c1=O | inactive |
| Cc1cc(/C=C(\C#N)C(=O)NCc2cccs2)c(C)[nH]1 | inactive |
| Brc1ccc2nc(-c3cccs3)c(NCC3CCCO3)n2c1 (configuration not stated) | inactive |
| Cn1c(S(=O)(=O)c2ccc([N+](=O)[O-])cc2)nc(Br)c1Br | inactive |
| CCN(CC)CCNS(=O)(=O)c1ccc2c3c(cccc13)C(=O)N2 | inactive |
| COc1ccc(-c2c(C)c3ccc(O)c(CN4CCCC(C)C4)c3oc2=O)cc1OC (configuration not stated) | inactive |
| Cc1ccc(C(=O)COC(=O)CCC(=O)NC2CCCCC2)cc1[N+](=O)[O-] | inactive |
| C/C(=N\Nc1cccc(C(F)(F)F)c1)c1ccc(O)cc1 | inactive |
| COCCN1C=C(C(=O)OC)C(c2ccccc2Cl)C(C(=O)OC)=C1 | inactive |
| CCCCC[C@@H](/C=C/C1C(=O)C=C[C@H]1C/C=C\CCCC(=O)OC)OC(C)=O (some centres not stated) | 35.5 µM (active) |
| CCOC(=O)c1c(C)[nH]c(C(=O)N(C)CC(=O)Nc2ccc(OCC)c(OCC)c2)c1C | inactive |
| CCN(CC)c1nc2ccccc2nc1C(C#N)C(=O)NCCc1ccccc1 (configuration not stated) | inactive |
| COc1ccccc1C(CNC(=O)C1COc2ccccc2O1)N1CCCC1 (configuration not stated) | inactive |
| Cc1ccc(S(=O)(=O)c2cc3ccccc3oc2=O)cc1 | inactive |
| C=CCNC(=O)c1cc2c(=O)n3cccc(C)c3nc2s1 | inactive |

| Compound | Potency |
| --- | --- |
| Nc1cc([N+](=O)[O-])ccc1Nc1ccc(O)cc1 | 44.7 µM (active) |
| CCN(CC)C(=O)c1cccc(-c2csc(C(O)c3ccccc3)n2)c1 (configuration not stated) | 35.5 µM (active) |
| Cc1nc(N2CCCCCC2)c2ccccc2n1 | inactive |
| O=C(O)COc1c(Cl)cc(/C=C2/NC(=O)NC2=O)cc1Br | inactive |
| CCCn1c(N)c(C(=O)CSc2nc3ccccc3s2)c(=O)[nH]c1=O | inactive |
| O=C1c2sccc2-c2cccc3cccc1c23 | inactive |
| COc1ccc(-c2c(C)c3ccc(O)c(CN4CCOCC4)c3oc2=O)cc1 | inactive |
| CCOC(=O)c1cc2c(=O)n3ccccc3nc2n(Cc2ccccc2)c1=N | inactive |
| CCCc1nn(C)c(C(=O)Nc2ccc(Cl)cc2)c1Cl | inactive |
| CCC/C=C/c1ccc(CN2C(CC(C)C)C(=O)N(Cc3cn(CCC4OCCO4)nn3)CCS2(=O)=O)cc1 (configuration not stated) | 35.5 µM (active) |
| N#CCC(=O)Nc1ccc(C(=O)NNC(=O)c2ccccc2-n2cccc2)cc1 | inactive |
| CCOc1cc(/C=C2/C(=O)ON=C2C)cc(Br)c1O | inactive |
| CN(C)c1ccc(C(C[N+](=O)[O-])c2c(N)n(C)c(=O)n(C)c2=O)c(F)c1C#N (configuration not stated) | 25.1 µM (active) |
| O=C1S/C(=C\c2ccc(O)c([N+](=O)[O-])c2)C(=O)N1c1ccccc1Cl | 33.6 µM (active) |
| CC(NC(=O)OC(C)(C)C)C(=O)Oc1ccc2ccc(=O)oc2c1 (configuration not stated) | inactive |
| COc1ccccc1NC(=O)Nc1nc(C(N)Cc2ccc(C(F)(F)F)cc2)cs1 (configuration not stated) | 39.8 µM (active) |
| COc1ccc2oc(=O)c(-c3nnc(N)s3)cc2c1 | inactive |
| Cc1ccccc1OCC(=O)Nc1cccc(Cl)c1C | inactive |
| COC(=O)Cc1c(C)c2ccc(O)c(CNCc3ccc(OC)c(OC)c3)c2oc1=O | inactive |
| CC(=O)c1cccc(NC(=O)C(C)OC(=O)c2cccc(S(=O)(=O)N3CCN(C)CC3)c2)c1 (configuration not stated) | inactive |
| CSCCC(NC(=O)COc1ccccc1)C(=O)N(C)Cc1c(F)cccc1Cl (configuration not stated) | inactive |
| CC(C)Oc1ccc(C(CCNCc2ccc(O)cc2)c2ccccc2)cc1 (configuration not stated) | 39.8 µM (active) |
| CC(=O)N1CCc2ccc(S(=O)(=O)N3CCc4ccccc43)cc21 | inactive |
| Nc1cc2sc(-c3ccc(C(=O)O)cc3)nc2cc1Cl | inactive |
| CCC(=O)OCCNc1cc(Sc2nccn2C)c2nonc2c1[N+](=O)[O-] | 35.5 µM (active) |

| Compound | Potency |
| --- | --- |
| COc1ccccc1C(C[N+](=O)[O-])c1c(N)n(C)c(=O)n(C)c1=O (configuration not stated) | 14.1 µM (active) |
| O=[N+]([O-])c1ccc(C2=NN(c3ccccc3)C(c3ccco3)C2)cc1 (configuration not stated) | inactive |
| NC(=S)N/N=C/c1c[nH]c2ccc(OCc3ccccc3)cc12 | 12.6 µM (active) |
| O=C(Cc1csc(Nc2nc(S)nc3ccccc23)n1)N1CCN(c2cccc(Cl)c2)CC1 | inactive |
| O=C(CCl)N(c1ccccc1)c1ccccc1 | 7.52 µM (active) |
| COC(=O)c1ccc(N2C(c3cc(OC)cc(OC)c3)=Cc3ccc(-c4cccnc4)cc3C2CC(=O)C2CC2)cc1 (configuration not stated) | inactive |
| CCCCOC(=O)c1ccc(NC(=O)C(=O)NCCN(CC)CC)cc1 | inactive |
| COc1ccccc1NC(=O)N(C)C[C@@H]1OCc2ccccc2-c2c(n(C)c3ccccc23)C(=O)N([C@H](C)CO)C[C@@H]1C | 35.5 µM (active) |
| CCc1ccc(OCC(O)CN2CCC(CN3C(=O)c4cccc5cccc(c45)C3=O)CC2)cc1 (configuration not stated) | 39.8 µM (active) |
| CCOCCCNc1nc2nc3ccc(C)cn3c(=O)c2cc1C(=O)NCC1CCCO1 (configuration not stated) | inactive |
| C=Cc1ncc(OC)c2c1[nH]c1ccccc12 | 11.9 µM (active) |
| COC(=O)c1c(C)nc2nonc2c1N | inactive |
| CN(CC(=O)Nc1ccc(Cl)cc1)C(=O)COc1ncnc2ccccc12 | inactive |
| Cc1nc2c(ncn2-c2ccccc2)c(=O)n1NC(=O)CN1CCCC1 | inactive |
| COc1ccccc1NC(=O)c1sc2nc(C)c(C(=O)Nc3ccc(C)cc3C)c(-c3cccs3)c2c1N | inactive |
| O=C(Oc1c(-c2ccco2)oc2ccccc2c1=O)c1cccnc1 | inactive |
| Cc1cc(NC(=O)CSc2nc(=O)cc(N)n2-c2ccc(C)c(C)c2)no1 | inactive |
| Cn1c(N)c(C(=O)COC(=O)CCOc2ccc(C(C)(C)C)cc2)c(=O)n(C)c1=O | inactive |
| N#Cc1c2c(c(NCCOCCO)n3c1nc1ccccc13)CCCC2 | inactive |
| Cc1cccc(OCCn2cc(/C=N/NC(=O)c3ccncc3)c3ccccc32)c1 | inactive |
| Oc1cccc2ccc(Nc3ccccn3)nc12 | 39.8 µM (active) |
| COc1cc(OC)c(N2CC(C(=O)Nc3cccc(C(=O)NC4CC4)c3)CC2=O)cc1Cl (configuration not stated) | inactive |
